PKA-R1A act – activates the PKA-R1A holoenzyme complex; 0.083% of 340,000 active; AID 504707; PKA-R1A dissociation, Cy5-IP20 fluorescence polarization; scaled: DMSO 0%, 113 µM cGMP 100%; activation, % at 11.4 µM; P00514+P68181;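 active = percent activation above the mean of all tested compounds plus 3 SD, cut at about 19% in these data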;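 also: higher means more PKAc released from R1A so a rise in polarization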
PKA-R2B act – activates the human PKA-R2B holoenzyme complex; AID 504700; activation, % at 11.4 µM; PKA-R2B holoenzyme dissociation, Cy5-IP20 fluorescence polarization; R2B truncated from residue 108, S112A mutant; 0% DMSO only, 100% 113 µM cGMP; 0.079% of 340,000 active; P22694+P31323;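 active = activation above a cutoff set at the mean over all compounds plus 3 SD, cut at about 18% in these data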;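 also: higher means more holoenzyme dissociation and a rise in polarization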
Target sequence (P31323 whole entry, looked up, other chains not shown, the tested form may be a part): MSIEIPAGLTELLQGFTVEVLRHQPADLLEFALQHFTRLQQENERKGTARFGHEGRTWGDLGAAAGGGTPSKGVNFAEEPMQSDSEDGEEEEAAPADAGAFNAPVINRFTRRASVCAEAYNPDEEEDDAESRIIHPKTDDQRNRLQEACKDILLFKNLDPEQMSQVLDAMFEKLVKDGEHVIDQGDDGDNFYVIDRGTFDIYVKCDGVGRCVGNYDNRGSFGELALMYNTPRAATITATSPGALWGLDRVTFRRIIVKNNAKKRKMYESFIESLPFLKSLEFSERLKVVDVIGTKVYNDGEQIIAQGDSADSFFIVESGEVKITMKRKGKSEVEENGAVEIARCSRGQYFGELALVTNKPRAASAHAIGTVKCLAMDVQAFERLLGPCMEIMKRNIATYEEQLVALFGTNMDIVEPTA
NR1D1 modulator – modulators of human Rev-erb alpha DNA binding; 0.79% of 370,000 active; Rev-erbα–FITC-DNA binding, fluorescence polarization, 90 min; activity, % at 10 µM;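 active = activity above about 14%, limit read from the data; passing the limit was not always enough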
PG9 binder – binds the HIV-1 gp120 antibody PG9. TR-FRET gp120-PG9 antibody binding. inhibition, % at 6.7 µM. 0.43% of 360,000 active. AID 624416; in the data active = inhibition above about 8.5%
PG9 binder conf – confirmation of small molecules binding HIV-1 gp120 antibody PG9 | inhibition, % at 6.7 µM | AID 651571 | TR-FRET PG9 antibody binding, biochemical | shares compounds with PG9 binder | 90% of 1,500 active; in the data active = inhibition above about 9%
PGV04 Ab binding – binds control antibody PGV04 in PG9 binder counter-screen | TR-FRET PGV04 antibody-gp120 binding, biochemical | 95% of 1,500 active | shares compounds with PG9 binder | inhibition, % at 6.7 µM | AID 651604; in the data active = inhibition above about 9.5%
PG9 binder DR – PG9 antibody binding, dose response; TR-FRET PG9 antibody-gp120 binding inhibition; 95 tested, under 10 active; shares compounds with PG9 binder; IC50, µM; in the data active = IC50 below about 10 µM
PGV04 DR counter – counter-screen for PG9 binders: binding to control antibody PGV04; shares compounds with PG9 binder; TR-FRET binding to control antibody PGV04; IC50, µM; 20% of 95 active
PG126 DR counter – binds control antibody PG126 in PG9 counter-screen. shares compounds with PG9 binder. TR-FRET binding to antibody PG126, counterscreen. IC50, µM. 20% of 95 active. AID 651939
Of the large screens only hits and unclear results are named; the others gave an inactive call (follow-up assays come after a bar, where shown). Compounds with a hit are over-represented: about 1.2% of the library has one in this group of screens. Rule as the data show it, unless noted: active = IC50 below about 9 µM; inactive = the rest.

CCCCCn1c(NC(=O)c2ccco2)c(S(=O)(=O)c2ccc(C)cc2)c2nc3ccccc3nc21	none
COc1ccc(C(C)=O)cc1CSc1nc2cc(C(=O)O)ccc2c(=O)n1Cc1ccccc1	none
COc1ccc2nc(SCC(=O)N3CCCCC3)c(C#N)cc2c1	none
Oc1ccc2ccccc2c1N=Nc1ccccn1	none
C=CCOc1ccc(C2C(C(=O)c3ccc(C)o3)=C(O)C(=O)N2Cc2cccnc2)cc1 (stereo not given)	PG9 binder 11 | PG9 binder conf 27 | PGV04 Ab binding 31
CCOc1ncccc1C(=O)Nc1ccc(S(=O)(=O)N2CCCC2)cc1	PG9 binder 9.6 | PG9 binder conf 13.3 | PGV04 Ab binding 18.1
Cc1cc(SCCC(=O)O)nc2ccccc12	none
CCOc1ccc(C2C(C(=O)c3ccco3)=C(O)C(=O)N2Cc2cccnc2)cc1OC (stereo not given)	none
O=C1CC(c2ccc3ccccc3c2)N=C2N(Cc3ccc4c(c3)OCO4)C/C(=C/c3ccccc3)N12 (stereo not given)	none (no result: PKA-R1A act, PKA-R2B act, PG9 binder)
COc1cc(NS(=O)(=O)c2ccc(N/C=C\C(=O)c3ccc(C)cc3)cc2)nc(OC)n1	none
Cc1sc(NC(=O)c2cccc(N3C(=O)CCC3=O)c2)nc1-c1ccccc1	none
CCCc1cc(=O)n2[nH]c(-c3cccc(Br)c3)cc2n1	PG9 binder 16 | PG9 binder conf 18 | PGV04 Ab binding 29
Cc1ccc(C(=O)C2=C(O)C(=O)N(c3ncccn3)C2c2ccccc2F)o1 (stereo not given)	PG9 binder 13.6 | PG9 binder conf 25.0 | PGV04 Ab binding 32.3
CCCSc1ccc2nc(NC(=O)OC)[nH]c2c1	PG9 binder 12 | PG9 binder conf 25 | PGV04 Ab binding 36
Cn1ncc(Cl)c1C(=O)Nc1sc2c(c1C(N)=O)CCC2	PG9 binder 8.7 | PG9 binder conf 12 | PGV04 Ab binding 29
CCCCCn1nnnc1C1(C)CCCC(=O)N1Cc1ccco1 (stereo not given)	none (no result: PKA-R1A act, PKA-R2B act, PG9 binder)
O=C(C1=C(O)C(=O)N(c2ncccn2)C1c1ccc(F)cc1)c1ccco1 (stereo not given)	none
O=C(O)c1cc(Br)ccn1	none
CCOc1ccc(C(=O)OCC(=O)NCCNC(=O)COC(=O)c2ccc(OCC)cc2)cc1	PG9 binder 9.1 | PG9 binder conf 14 | PGV04 Ab binding 17
COCCCN1C(=O)C(O)=C(C(=O)c2ccco2)C1c1ccccc1 (stereo not given)	none
CC(=O)c1cn(CC(=O)Nc2ccc(C)cc2)c2ccccc12	PG9 binder 17 | PG9 binder conf 24 | PGV04 Ab binding 32
O=C(Cn1cnc2c(NCc3ccccc3)ncnc21)NCc1ccc2[nH]ccc2c1	PG9 binder 33.3 | PG9 binder conf 15.7 | PGV04 Ab binding 28.9
O=C(Cc1ccccc1)NC(=S)Nc1ccc2oc(-c3ccccc3F)nc2c1	none
COc1ccc(-n2ncc3c(=O)n(CC(=O)Nc4ccc5c(c4)OCCO5)cnc32)cc1	PG9 binder 11.7 | PG9 binder conf 19.1 | PGV04 Ab binding 22.6
COCCCN1C(=O)C(O)=C(C(=O)c2ccc(C)o2)C1c1cccc(Br)c1 (stereo not given)	PG9 binder 19 | PG9 binder conf 20 | PGV04 Ab binding 26
Cc1ccc(/C=C/c2nc3ccccc3c(=O)[nH]2)cc1	PG9 binder 31 | PG9 binder conf 40 | PGV04 Ab binding 47
C[C@H](NC(=O)c1cc2cc(Cl)ccc2n1C)C(=O)N1CCC(C(=O)O)CC1	none
CC(=O)c1nn(-c2cccc(Br)c2)cc1C(=O)c1ccccc1	PG9 binder 13.3 | PG9 binder conf 20.2 | PGV04 Ab binding 24.5
COCCn1c(=NC(=O)CSC(C)=O)sc2cc(F)ccc21	none
O=C1N/C(=N\c2ccccn2)SC1Cc1ccc(Cl)cc1 (stereo not given)	PG9 binder 9.3 | PG9 binder conf 17 | PGV04 Ab binding 29
Cc1onc(C(=O)N2CCN(C(c3ccc(Cl)cc3)c3ccc(Cl)cc3)CC2)c1[N+](=O)[O-]	none (no result: PKA-R1A act, PKA-R2B act, PG9 binder)
O=C(Nc1ccc2oc(-c3ccncc3)nc2c1)c1ccccc1F	PG9 binder 23 | PG9 binder conf 32 | PGV04 Ab binding 53
c1ccc(-n2c(SCc3cccc4ccccc34)nnc2-c2ccncc2)cc1	none (no result: PKA-R1A act, PKA-R2B act, PG9 binder)
CC1CCCCN1C(=O)CSc1nc(C2CC2)nc2c1cnn2-c1ccccc1 (stereo not given)	none
COc1ccc2c(Cl)c(C(N)=O)sc2c1	PG9 binder 18 | PG9 binder conf 26 | PGV04 Ab binding 35
Cc1ccc(-c2c(C(=O)Nc3ccccc3C)c(C)[nH]c(=S)c2C#N)o1	PG9 binder 15 (no result: PKA-R1A act, PKA-R2B act) | PG9 binder conf 11 | PGV04 Ab binding 11
Brc1ccc(Br)c2cnccc12	PG9 binder 13 | PG9 binder conf 26 | PGV04 Ab binding 35
O=S(=O)(/N=C/c1c(O)ccc2ccccc12)c1ccccc1	none
Cc1ccc(C(=O)C2=C(O)C(=O)N(c3ncccn3)C2c2ccc(F)cc2)o1 (stereo not given)	PG9 binder 16.0 | PG9 binder conf 18.1 | PGV04 Ab binding 27.5
Cc1noc(C)c1C(=O)Nc1sc2c(c1C(N)=O)CCC2	PG9 binder 12 | PG9 binder conf inactive | PGV04 Ab binding 17
CCN(c1ccccc1)S(=O)(=O)c1ccc2[nH]cc(C(=O)N3CCOCC3)c(=O)c2c1	PG9 binder 9.1 | PG9 binder conf inactive | PGV04 Ab binding 9.9
N#CCC[C@@H]1CC[C@]2(CCCN(S(=O)(=O)C3CCCCC3)C2)O1	none (no result: PKA-R1A act, PKA-R2B act, PG9 binder)
COC1=C[C@H](C(=O)NC2CCN(Cc3ccccc3)CC2)C(C)C(c2ccccc2)CC1=O (stereo not given in full)	none (no result: PKA-R1A act, PKA-R2B act, PG9 binder)
Cc1nc(SCC(=O)NCc2ccco2)c2c(C)c(C)sc2n1	none
N#C/C(=C\c1ccc(O)cc1)C(=O)NCc1ccccc1	none
COc1ccc(-c2sc3cc(OC)c(OC)cc3c2C#CC2(O)CCCCC2)cc1	none

Screening results: PubChem BioAssay, several laboratories
